# Shown are actives, neighbours in structure and some others; about 2.3% of the full set was active somewhere.
# LEDGF integ inh – blocks HIV-1 LEDGF/p75-dependent DNA integration; hit rate 0.64% among 370,000; inhibition, % at 3.7 µM; TR-FRET IN-LEDGF/p75 DNA integration, Eu/Cy5; AID 743269;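 active = inhibition above the screen-wide mean plus 3 SD, cut at about 13% in these data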;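 note: signal is the Cy5 over europium emission ratio at 671 and 618 nm; 0% = plate median of compound wells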
# PLCg1 inh – inhibitors of human phospholipase C gamma1. P19174. purified PLC-gamma1, fluorogenic substrate, fluorescence. inhibition, % at 12.2 µM. hit rate 0.84% among 370,000. AID 720700; in the data active = inhibition above about 9.5%
# PLC-beta3 inh – blocks human PLC-beta3 enzyme activity | Purified PLC-beta3, fluorogenic substrate, fluorescence | inhibition, % at 12.2 µM | AID 720704 | hit rate 0.18% among 370,000 | Q01970; in the data active = inhibition above about 11%;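 note: 0% = median of compound wells on plate and 100% = full blocker control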
# UHRF1 binding – UHRF1 methyl-DNA binding inhibition; Q96T88; UHRF1 binding to methylated oligo, TR-FRET; inhibition, % at 4.4 µM; hit rate 0.75% among 370,000; in the data active = inhibition above about 21%;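 note: UHRF1 SRA domain binding a hemimethylated CpG hairpin DNA probe; 0% = median of test compound wells and 100% = reference inhibitor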
# MBD2 DNA inh – blocks human MBD2 binding to methylated DNA. TR-FRET, MBD2 binding to methylated oligonucleotide. inhibition, % at 4.4 µM. hit rate 0.31% among 370,000. AID 686964; in the data active = inhibition above about 13%
# Starred values were filed as active, the others as inactive; i = inactive.
SMILES,LEDGF integ inh,PLCg1 inh,PLC-beta3 inh,UHRF1 binding,MBD2 DNA inh
O=C1c2c(O)cccc2Cc2cccc(O)c21,2,3,6,-3,-6
Fc1cc(F)c(CSc2nnc(-c3cccnc3)n2Cc2ccccc2)cc1F,7,2,1,-2,1
COc1ccc(OC)c(S(=O)(=O)N2CCC(C(=O)N3CCN(C4CCCCC4)CC3)CC2)c1,-3,-1,0,2,3
O=C(Cn1nnc(-c2ccccc2F)n1)Nc1ccc(Cl)cc1,-5,-1,-2,-1,3
COc1cccc(/C=C/C(=O)OCC(=O)NCCC2=CCCCC2)c1,3,-45,-65,37*,1
COc1ccc(S[C@]2(C(=O)NC(C)C)CC(=O)N[C@@H]2c2ccc(OC)cc2)cc1,2,1,-3,0,-3
C[C@@H]1/C=C/CC(=O)N[C@H](c2cccc(Br)c2)[C@H](C)/C=C/CC(=O)N[C@@H]1c1cccc(Br)c1,1,3,1,-1,-9
COCCOC(=O)N(C)C[C@@H]1OCCCC[C@H](C)Oc2ccc(NC(=O)Nc3ccccc3)cc2C(=O)N([C@@H](C)CO)C[C@H]1C,-3,0,0,3,2
Cc1cccc(C(=O)NCC(=O)NC(C)CCc2ccccc2)c1 (configuration not stated),1,0,-11,22*,11
COC(=O)c1ccc(CSc2nc(-c3ccccc3)cs2)o1,-3,-2,-14,21*,0
CCOC(=O)COc1ccc(S(=O)(=O)N2CCN(c3ccccc3F)CC2)cc1,0,2,1,5,11
COc1cccc(N2CCN(CC(=O)NCc3ccco3)CC2)c1,-5,-1,-7,-1,-4
COc1cc([N+](=O)[O-])ccc1NC(=O)C[n+]1ccccc1C,-1,3,3,-1,-6
CN(C)C1=NC[C@H](Cc2ccccc2)N1CCCC1CCCC1,3,7,-3,23*,12
O=C(Nc1cccc2ccccc12)c1ccc(F)cc1,0,-1,0,-4,0
Cc1[nH]c2ccccc2c1SCC(=O)N1CCC(C)CC1,-1,-1,-3,25*,2
Cc1nc2ccc(C(=O)N3c4ccccc4CC3C)cc2s1 (configuration not stated),-2,0,-3,23*,5
Oc1ccc(C[C@H]2CN([C@@H](Cc3ccccc3)CN3CCCC3CN3C(=S)NC[C@@H]3Cc3ccccc3)C(=S)N2CC2CCCCC2)cc1 (some centres not stated),4,4,2,-2,-2
CC(=O)N1CCc2cc(S(=O)(=O)NCCC(=O)Nc3cccc(C)c3)ccc21,-1,2,2,22*,6
COc1cc(/C=N/NC(=O)c2cc(C)oc2C)ccc1OCc1ccccc1,84*,0,-4,-2,-2
CCc1ccc(S(=O)(=O)Nc2cc(SCC(=O)O)c(O)c3ccccc23)cc1,6,-13,-24,-3,-7
Cc1ccc(C)c(OCC(=O)Nc2ccc3c(c2)OCO3)c1C,3,12*,-1,1,-2
COc1ccc(NC(=O)c2cc3c(C)nn(-c4ccccc4)c3s2)cc1,-1,-16,-24,4,6
O=C(Cn1c(=O)oc2cc(S(=O)(=O)N3CCc4ccccc43)ccc21)NC1CCCC1,-3,0,2,0,4
Nc1nc2ccc(S(=O)(=O)N3CCCCC3)cc2s1,-3,48*,1,-1,-2
SMILES,LEDGF integ inh,PLCg1 inh,PLC-beta3 inh,UHRF1 binding,MBD2 DNA inh
Cc1ccc(NC(=O)CN2C(=O)N/C(=C/c3cc(C)n(-c4cccc(C(=O)O)c4)c3C)C2=O)cc1,26*,-100,-104,37*,8
CCO/C(C)=N/Oc1cccc(N(C)C)c1,-2,-13,-13,29*,-4
COc1cc(N)c(C(=O)c2nccc3cc(OC)c(OC)cc23)cc1OC,0,-3,-9,4,0
COC(=O)c1ccc2nc(C3CCCCC3)c(CC(C)(C)C)n2c1,-4,3,-2,21*,0
CC(C)N(CC#CCC1(O)c2ccccc2-c2ccccc21)CCO,-1,-1,2,28*,12
C=CCC[C@H](Cc1ccc(F)cc1)C(=O)OC[C@H](Cc1c[nH]c2ccccc12)NC(=O)[C@@H](CC=C)CC(=O)NCCO,-2,12*,2,3,7
CCn1c(=O)cc(OCC(=O)NCc2ccc(C)o2)c2ccccc21,4,-4,-5,-3,0
Cc1ccc(CNC2CCC23CCC(c2ccccc2)CC3)o1 (configuration not stated),2,2,1,2,-3
Cc1ccc(-n2nc3c(c2NC(=O)C2CC2)CS(=O)(=O)C3)cc1,0,-4,-6,2,-2
CC(=O)CC[C@@H]1CC[C@]2(CCCN(C(=O)C(C)(C)C)C2)O1,-2,-1,1,2,6
O=C(Nc1ccc(F)c(F)c1)C1CCN(S(=O)(=O)c2cccs2)CC1,-8,5,-9,31*,4
Cc1cc(/C=C(/C#N)c2nc3ccccc3[nH]2)c(C)n1-c1ccccc1C(=O)O,1,-84,-126,-2,-10
COC(=O)[C@@]12CCCCC3=C1N(CCC3)C(=O)[C@H]2CC(=O)N1CCN(C(=O)c2ccco2)CC1,-1,-2,1,-1,3
CCOC(=O)c1c(C)[nH]c(C)c1C(=O)CSc1nc2ccccc2c(=O)n1-c1ccccc1C,3,6,3,21*,11
CCN1C(=O)CC(N2CCOCC2)C1=O (configuration not stated),-2,2,6,1,-3
COc1ccccc1-c1cnc(C(O)c2cc(Cl)cc(Cl)c2)[nH]1 (configuration not stated),5,-3,-4,22*,5
COc1ccc(CCN2C(=O)CCC2(C)c2nnnn2-c2c(C)cccc2C)cc1OC (configuration not stated),-3,0,1,22*,7
COc1cc2c(cc1OC)CN(C(=O)CCOc1ccccc1)CC2,1,-3,-14,-1,3
CC(C)OC(=O)c1cccnc1N1CCN(c2ccc(F)cc2)CC1,2,-2,-1,23*,8
O=C(Nc1ccc2c(c1)OCCO2)c1ccc2ccccc2n1,-2,-8,-12,22*,-6
Cc1nc2ncnn2c(C)c1CCC(=O)O,1,10*,9,2,-3
O=C(Nc1nncs1)C12CC3CC(CC(C3)C1)C2,5,7,-1,8,2
Cc1cc(NC(=O)CCCC(=O)NCc2cccs2)no1,5,1,2,25*,12
COc1ccc(-n2c(SCC(=O)N3CCCC3)nnc2-c2ccncc2)cc1,-2,-2,2,-1,5
COC1=C(Br)C(=O)c2ncccc2C1=O,15*,5,4,10,-10
CCCC(=O)c1ccc(OCc2cn(CC(=O)c3ccc(O)cc3)nn2)cc1,4,2,2,23*,5
CC(=O)CC[C@@H]1CC[C@]2(CCCN(S(=O)(=O)C3CCCCC3)C2)O1,-1,-1,2,-2,4

# Screening results as filed in PubChem.
